Source: PubChem (several laboratories)
Compounds with a hit are over-represented: about 5.2% of the library has one in this group of screens.
PfM18AAP inh – PfM18AAP inhibitors, malaria aminopeptidase, primary screen, biochemical, QFRET, recombinant enzyme; H-Glu-NHMec fluorogenic cleavage; inhibition, % at 7.35 µM; 290,000 tested, 1.2% active; AID 1822, 2009;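 active = inhibition above the campaign mean inhibition over all tested compounds plus 3 SD, cut at about 28% in these data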;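 also: 0% = plate median of test compound wells and 100% = 2 mM ZnCl2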
ALR H2O2 inh – inhibitors of human ALR sulfhydryl oxidase, primary screen, biochemical, H2O2 detection, HRP-luminol luminescence, single point. purified ALR, DTT oxidation. inhibition, % (concentration not given with the values). 290,000 tested, 3.8% active. AID 485317, 2010;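 active = mean replicate inhibition above about 79%, with every replicate also reaching it, limit read from the data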
Target sequence (P55789 whole entry, looked up): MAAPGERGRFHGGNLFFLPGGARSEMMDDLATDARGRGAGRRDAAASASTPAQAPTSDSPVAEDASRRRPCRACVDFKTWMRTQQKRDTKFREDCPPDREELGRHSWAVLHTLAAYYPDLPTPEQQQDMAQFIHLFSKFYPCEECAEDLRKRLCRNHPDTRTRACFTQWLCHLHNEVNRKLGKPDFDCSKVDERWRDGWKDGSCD
APOBEC3A inh – APOBEC3A ssDNA deaminase inhibitors, primary screen, selectivity assay for APOBEC3G inhibitor project, biochemical, FAM/TAMRA oligo cleavage fluorescence | DNA dC->dU-editing enzyme APOBEC-3A (Homo sapiens), P31941 | 330,000 tested, 0.41% active | recombinant A3A, FAM/TAMRA ssDNA deamination fluorescence | AID 493011, 2011 | inhibition, % at 20 µM;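 active = at least 40% inhibition at 20 µM here, with at most 30% in a related deaminase screen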;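 also: plate controls were A3A with DMSO for no effect and wells lacking A3A enzyme for full effect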
CR mimetic SO – reduction of superoxide in aged yeast, primary screen, HTS; S. cerevisiae aged cells, superoxide DHE fluorescence; active compounds read low; superoxide response (% of plate mean), % at 10 µM; 330,000 tested, 0.18% active; AID 2690, 2010;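 active = superoxide response under a set limit, about three screen SD below normal, cut at about 65% in these data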;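 also: yeast aged for seven days with compound at 30 °C before DHE staining; 100% = average MFI of all compound-treated wells on the plate with controls excluded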
A3G deaminase – APOBEC3G DNA deaminase inhibitors, primary screen, biochemical, fluorescence, single-stranded DNA substrate, uHTS; DNA dC->dU-editing enzyme APOBEC-3G (Homo sapiens), Q9HC16; recombinant A3G, ssDNA deamination FAM/TAMRA fluorescence; inhibition, % at 20 µM; 330,000 tested, 0.28% active; AID 493012, 2011;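 active = inhibition of at least 40% at 20 µM, with no more than 30% in the related APOBEC3A deaminase screen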;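 also: plate controls were DMSO wells with A3G for no effect and wells lacking A3G enzyme for full effect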
Target sequence (Q9HC16 whole entry, looked up): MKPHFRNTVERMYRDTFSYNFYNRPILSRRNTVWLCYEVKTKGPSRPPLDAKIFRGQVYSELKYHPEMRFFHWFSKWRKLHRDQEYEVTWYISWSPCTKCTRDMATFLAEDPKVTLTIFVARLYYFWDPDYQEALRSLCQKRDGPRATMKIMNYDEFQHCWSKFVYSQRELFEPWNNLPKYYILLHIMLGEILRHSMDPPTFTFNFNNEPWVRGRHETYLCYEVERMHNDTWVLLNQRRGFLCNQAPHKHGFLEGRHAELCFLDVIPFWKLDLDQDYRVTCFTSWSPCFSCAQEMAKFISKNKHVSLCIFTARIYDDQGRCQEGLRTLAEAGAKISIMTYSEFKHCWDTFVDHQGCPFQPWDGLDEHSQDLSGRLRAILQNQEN
CendR NRP1 mod – modulators of CendR peptide binding to NRP-1, primary screen, biochemical, fluorescence polarization, uHTS. 360,000 tested, 0.85% active. inhibition, % at 25 µM. FAM-RPARPAR peptide binding to NRP-1. AID 602438, 2012. Neuropilin-1 (Homo sapiens), O14786;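 active = inhibition or corrected inhibition above about 18%, plus a signal ratio from 0.5 to 1.5, limit read from the data, passing the limit was not always enough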
* = called active by the depositor; u = inconclusive; x = no result shown.

SMILES	PfM18AAP inh	ALR H2O2 inh	APOBEC3A inh	CR mimetic SO	A3G deaminase	CendR NRP1 mod
COc1cc(/C=N/NC(=O)C(=O)NCC2CCCO2)ccc1O (stereo not drawn)	2.3	98.9*	-4.2	95.5	-10.5	38.8*
C/C(=N\Nc1nc(C(C)(C)C)cs1)c1ccccc1	8.0	98.4*	4.7	104.2	-5.8	-7.9
CCC1C(=O)N=C(SCC(=O)Nc2ccc(Br)cn2)NC1=O (stereo not drawn)	12.8	98.6*	-2.8	87.2	-4.7	-4.6
CC(Sc1nnnn1-c1cccc(F)c1)C(=O)NC1CCCC1 (stereo not drawn)	x	x	-1.0	100.9	-5.7	2.4
O=C(NNC(=S)NC(=O)c1cccnc1)c1ccc(F)cc1	12.0	97.6*	3.9	112.0	24.5	5.3
O=C(Nc1ccc(O)cc1)/C(=C/c1ccco1)NC(=O)c1ccccc1	-1.4	99.4*	5.0	102.2	9.3	1.4
Cc1ccc(S(=O)(=O)n2c([N+](=O)[O-])cnc2C)cc1C	-2.2	2.7	-1.1	83.8	-0.3	-1.3
CCC(CO)[n+]1c(C)cc(/C=C2\Sc3ccccc3N2Cc2ccccc2)cc1C (stereo not drawn)	26.9	98.2*	x	109.5	x	-92.8
O=C(O)c1cccc(-c2ccc3c(c2)OCO3)c1	-3.7	3.1	-1.1	102.3	-8.8	-19.2
Cc1ccc(-c2nc(CS(=O)CC(=O)NCCC(C)C)c(C)o2)cc1 (stereo not drawn)	-2.6	98.2*	-4.2	95.8	-7.0	1.5
Cc1ncc(CSc2nc3ccccc3[nH]2)c(N)n1	-1.7	87.7*	-3.7	103.0	-6.0	-5.0
Cn1c(CO)cnc1SCC(=O)c1ccc(F)cc1	-9.7	x	1.8	95.1	-8.0	7.8
COCCN(CCOC)S(=O)(=O)c1ccc(C(=O)Nc2sc3c(c2C(N)=O)CCCCC3)cc1	-1.3	90.6*	-0.5	115.1	-3.1	3.2
CC(C)Oc1ccc(F)cc1-c1cc(C(=O)NCc2ccc(C(F)(F)F)cc2)[nH]n1	x	x	x	x	x	-1.4
O=C(N/C(=C\c1ccco1)C(=O)N1CCCC1)c1ccccc1	31.5*	25.3	-0.5	89.3	-5.3	-0.3
C[n+]1cccc2ccc3c(c21)OC(N)=C(C#N)C3c1ccccc1 (stereo not drawn)	10.1	-20.5	33.7	122.2	13.0	-23.5
CCc1cccc(NC(=O)c2cc(S(=O)(=O)N3CCCCC3)ccc2N2CCOCC2)c1	x	x	x	x	x	1.7
CCN1CCN(C(=S)c2ccc(OCC(=O)Nc3ccc(OC)cc3)cc2)CC1	3.2	-5.6	-1.2	105.0	10.8	14.9
CC(C)Cn1c(/C=C/c2ccco2)nc2ccccc21	5.8	97.0*	1.6	104.0	1.2	-44.0
N/C(=N\N=C\c1ccnc2ccccc12)SC1CC(=O)N(c2ccc(Br)cc2)C1=O (stereo not drawn)	-0.4	-25.1	0.6	97.8	4.5	-0.2
COc1ccc(NC(=O)CSc2nnc(-c3ccccc3C)n2N)cc1OC	9.5	50.1	-1.4	105.4	-1.6	-8.3
CN(C)S(=O)(=O)c1ccc(C(=O)N2CCN(S(=O)(=O)c3ccc4c(c3)OCCO4)CC2)cc1	x	x	x	x	x	13.0
COc1cc(C2c3c(oc4ccccc4c3=O)C(=O)N2c2ccc(C)cn2)ccc1O (stereo not drawn)	4.1	24.1	-0.1	90.2	-1.7	1.0
CC1=C/C(=N\OS(=O)(=O)c2ccccc2)C(C)=CC1=O	5.4	98.8*	-2.2	91.5	-1.3	2.1
Cc1ccc(NC(=O)Cc2ccsc2)cc1S(=O)(=O)N1CCOCC1	x	2.4	0.4	91.6	2.5	-4.5
SMILES	PfM18AAP inh	ALR H2O2 inh	APOBEC3A inh	CR mimetic SO	A3G deaminase	CendR NRP1 mod
CCN(CC)S(=O)(=O)c1ccc(N=N/C(C(C)=O)=C(/C)O)cc1	-5.3	5.2	-3.9	92.1	1.0	-6.7
Cn1cc(CCC(=O)N2CCCC(Nc3ccc(F)cc3)C2)cn1 (stereo not drawn)	25.5	u	3.6	101.1	10.1	2.5
CCC(C)(C)NC(=O)CCCSc1nc2ccccc2[nH]1	-0.7	0.9	-3.6	94.3	1.1	-1.7
COC(=O)c1c(NC(=O)C2CC=CCC2C(=O)O)sc(C(N)=O)c1C (stereo not drawn)	-5.2	99.2*	-15.2	96.4	-8.0	-21.9
Cc1c(Cl)cccc1NC(=O)c1cc(S(=O)(=O)N2CCOCC2)cn1C	-3.8	-10.1	-3.6	103.2	-2.7	-0.5
Cc1nc(SCC(=O)OCc2ccccc2)c2c(=O)n(C)c(=O)n(C)c2n1	x	x	-1.9	105.2	-10.3	4.2
CC(=O)Nc1cccc(C(=O)/C=C/c2cccs2)c1	5.2	96.9*	x	98.3	x	8.9
COc1cc(/C=N/N2CCN(c3ccccc3)CC2)cc(OC)c1OC(C)=O	14.7	97.4*	-3.6	92.9	-2.8	5.4
CCCCc1c(O)nc(SCC(=O)c2ccccc2)n(-c2ccccc2C)c1=O	-2.5	97.3*	1.2	88.0	2.8	-2.2
O=C(NC(=S)NNC(=O)[C@H]1C[C@@H]1c1ccccc1)c1cccc(F)c1	9.2	98.5*	-4.1	164.1	5.6	-3.6
COc1cc(C(=O)C(=O)c2ccc(O)c(OC)c2)ccc1O	6.1	99.5*	-2.1	119.4	1.7	2.8
CCOC(=O)C1CCN(C(=O)c2ccc3c(c2)NC(=O)/C(=C/c2ccccc2)S3)CC1	-5.5	-19.2	-4.5	92.5	-5.7	-13.4
Cc1cc(Cl)ccc1OC(C)C(=O)Nc1ccc([N+](=O)[O-])cn1 (stereo not drawn)	-9.0	-11.6	3.8	84.1	-5.1	25.7*
Cc1[nH]n(-c2cccc([N+](=O)[O-])c2)c(=O)c1-c1ccccc1	10.1	88.8*	-2.8	122.2	1.2	3.9
Cc1nnc(SCC(=O)c2cc(C)n(C3CC3)c2C)s1	7.1	55.1	2.5	95.2	-3.4	-2.6
C=CCn1c(N)c(C(=O)NCC2CCCO2)sc1=S (stereo not drawn)	1.4	98.7*	2.1	99.4	1.7	7.2
O=C(COC(=O)C1CC(=O)N(Cc2ccccc2)C1)Nc1ccccc1F (stereo not drawn)	3.4	x	2.7	97.8	-7.2	25.8*
CC1=Nc2ccccc2N=C(NC(=O)CSC(=S)N2CCCCC2)C1c1ccccc1 (stereo not drawn)	-7.5	1.4	-0.5	106.5	1.4	36.7*
CC1CCCN(c2ccc(F)cc2N)C1 (stereo not drawn)	0.8	-4.2	2.1	102.2	-0.6	-3.4
COc1cc(CNCCCO)ccc1OCC(=O)NC(C)(C)C	0.0	x	-1.5	100.7	-8.1	0.3
COc1ccc(C/C(C)=N/NC(=S)Nc2ccc(Cl)cc2)cc1	11.0	x	1.8	86.7	-5.2	41.3*
CCOC(=O)Cc1csc(NC(=O)CCC(=O)O)n1	1.2	-3.5	1.9	112.7	-1.6	5.6
